This is one part of a sample in which hits are shown more often than they occur.
G9a block: G9a (human) methyltransferase inhibition. Q96KQ7. G9a H3K9 monomethylation, AlphaScreen, 2 h. Potency, µM (series often up to 102 µM), without a hit: top-dose activity, negative = inhibition, most hits filed as inhibitors. 350,000 tested, 8.8% active. AID 504332; note: % is set by controls: 0 for no effect and ±100 for the full control effect; nearly all actives have a fitted effect of over 75% in size
Target sequence (Q96KQ7 913-1193 limits assumed): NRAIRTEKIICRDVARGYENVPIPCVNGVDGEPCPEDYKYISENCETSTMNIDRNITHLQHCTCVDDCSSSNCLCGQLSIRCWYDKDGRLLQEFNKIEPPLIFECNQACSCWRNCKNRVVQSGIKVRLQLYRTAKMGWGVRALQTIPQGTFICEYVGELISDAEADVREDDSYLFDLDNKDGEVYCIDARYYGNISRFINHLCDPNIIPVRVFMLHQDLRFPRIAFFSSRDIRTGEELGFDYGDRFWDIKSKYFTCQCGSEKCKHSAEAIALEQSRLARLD
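Using a bead-based AlphaScreen, monomethylated H3K9 product from 2 h room-temperature reactions (G9a 20 nM, peptide 500 nM, SAM 20 uM) was detected with 0.5 ug/mL rabbit anti-H3K9me1 antibody.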
VDR inhibitor: vitamin D3 receptor (human) inhibition. Potency, µM, inactives show max response, negative = inhibition, hits mostly inhibitors. 400,000 tested, 0.93% active. AID 504847. VDR-SRC2-3 peptide fluorescence polarization, 2 h. P11473; note: % is set by controls: 0 for no effect and ±100 for the full control effect
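The screen uses fluorescence polarization to detect compounds that interfere with recruitment of the SRC2-3 coactivator peptide to VDR; plates are read after 2 h at room temperature.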
GRP78 ERSR act: induces the endoplasmic reticulum stress response in human glioma cells. Potency, µM, for the others: at the highest dose activation, hits mostly activators. U87-MG GRP78 promoter luciferase reporter, 16 h. 420,000 tested, 0.02% active. AID 602332; note: series mostly up to about 76 µM; % of control where 0% means no effect; nearly all actives have a fitted effect of over 35% in size
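Stably transfected U87-MG human glioma cells carrying a GRP78-based luminescent sensor were seeded at 1000 cells/well, pin-dosed with compounds and incubated 16 h. Luciferase reagent was then added, and end-point luminescence was read after 10 min at room temperature.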
Sfp PPTase inh: blocks B. subtilis Sfp PPTase activity | Biochemical Sfp PPTase activity, qHTS | Q9F4F7 | 310,000 tested, 3.5% active | Potency, µM, without a hit: largest response in the series, negative = inhibition, hits mostly inhibitors | AID 1490;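 note: the enzyme is Sfp with the accession as filed and its product quenches rhodamine fluorescence; 0% = enzyme reaction without inhibitor and -100% = no enzyme wells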
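Compounds were incubated with enzyme (final 15 nM) for 15 min at room temperature before substrate addition started the reaction. Fluorescence at 525 nm excitation, 598 nm emission was recorded immediately and after 30 minutes.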
ALOX12 inh: inhibitors of human 12S-lipoxygenase ALOX12. P18054. purified 12hLO, xylenol orange hydroperoxide absorbance. Potency, µM (highest dose often 108 µM), for the others: top-dose activity change, negative = inhibition, most hits filed as inhibitors. 580,000 tested, 1.1% active. AID 1671190; note: % is set by controls: 0 for no effect and ±100 for the full control effect
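Hydroperoxide product was detected by ferrous iron/xylenol orange as the 573 to 405 nm absorbance ratio. Arachidonic acid at 40 uM (final) was turned over for 30 min at room temperature by 150 nM human 12hLO, pH 7.0 Hepes buffer, after 15 min compound preincubation.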
* = called active by the depositor; ! = a repeat was not active; [ ] = dose if it differs, or a comment. Calls come from the whole dose curve; as a rule, active = well fitted curve in the direction sought with a large enough effect; inconclusive = small, poorly fitted or top-dose-only effect, or another doubt; inactive = no such curve, though single readings can be large; an effect the other way counts as inactive or inconclusive. Potency is the fitted concentration of half-maximal effect.

Cc1cc2oc(C(=O)Nc3cccc(Cl)c3)cc(=O)c2cc1C was read as ALOX12 inh 18%.
`FC(F)(F)c1cccc(-n2cccc2/C=N/n2cnnc2)c1` gave G9a block inconclusive, VDR inhibitor -9%, GRP78 ERSR act -4%, Sfp PPTase inh 8% and ALOX12 inh 14µM*.
`Cc1onc(-c2ccccc2)c1C(=O)NNC(=S)NC(=O)c1ccc2c(c1)OCO2` gave G9a block 50µM*, VDR inhibitor -12%, GRP78 ERSR act 2%, Sfp PPTase inh 19% and ALOX12 inh inconclusive.
For Cc1ccc(C(CNC(=O)c2cc(-c3ccccc3)on2)N2CCN(C)CC2)o1 (stereo not drawn) the results were ALOX12 inh 1%.
O=C1/C(=C\Nc2ccc(OC(F)(F)F)cc2)CCN1c1ncccn1 was read as G9a block inconclusive, VDR inhibitor 3%, GRP78 ERSR act 4%, Sfp PPTase inh -4% and ALOX12 inh 91%.
`COc1ccc2c(c1)OCC(CNC(=O)c1cnn3ccccc13)C2` (stereo not drawn) gave ALOX12 inh -36%.
CC(C)NC(=O)c1onc(CSc2nc3ccccc3[nH]2)c1C(=O)NC(C)C was read as G9a block 50µM*, VDR inhibitor -2%, GRP78 ERSR act -1%, Sfp PPTase inh 11% and ALOX12 inh -15%.
For Cc1ccc(N2C(=O)c3ccccc3C2=O)cc1C the results were G9a block inconclusive, VDR inhibitor -12%, GRP78 ERSR act -1%, Sfp PPTase inh -11% and ALOX12 inh 0%.
For CCOc1ccc(C2Nc3cccc4cccc(c34)N2)cc1OC the results were G9a block 10µM*, VDR inhibitor -5%, GRP78 ERSR act -3%, Sfp PPTase inh -26% and ALOX12 inh 350%.
For CCOc1ccc(-n2c(-c3ccc(OC)cc3)c[n+]3c2CCCCC3)cc1 the results were G9a block 14%[59 µM], VDR inhibitor -2%, GRP78 ERSR act -3%, Sfp PPTase inh 18% and ALOX12 inh -8%.
`C=C(C)C[C@H]1CC=C[C@H](CC(=C)C)[N+]1(C)C` gave ALOX12 inh 18µM*.
For Cc1ccc(S(=O)(=O)NC(=O)c2ccc(Br)o2)cc1 the results were G9a block 35µM*!, VDR inhibitor 7%, GRP78 ERSR act -6%, Sfp PPTase inh 7% and ALOX12 inh inconclusive.
COC(=O)c1ccc(NS(=O)(=O)c2cc(C)ccc2OC)cc1 was read as G9a block -1%[12.7 µM], VDR inhibitor 6%, GRP78 ERSR act -2%, Sfp PPTase inh -3% and ALOX12 inh 395%.
For COc1ccc(CNC(=O)COC(=O)c2ccco2)cc1 the results were VDR inhibitor -14%, GRP78 ERSR act -2%, Sfp PPTase inh 6% and ALOX12 inh 22%.
For O=C(N/N=C/c1ccc2cccnc2c1)c1ccco1 the results were G9a block 28µM*, VDR inhibitor -9%, GRP78 ERSR act -11%, Sfp PPTase inh 23% and ALOX12 inh -15%.
CCOC(=O)OCC/C(SC(=O)OCC)=C(\C)N(C=O)Cc1cnc(C)nc1N was read as GRP78 ERSR act 7% and ALOX12 inh inconclusive.
For CCn1c(SC(C)C(=O)c2ccc(Br)cc2)n[nH]c1=O (stereo not drawn) the results were ALOX12 inh 0%.
`CCCCn1c(=O)[nH]c2nc3cc(N)ccc3nc2c1=O` gave G9a block 3.5µM*, VDR inhibitor inconclusive, GRP78 ERSR act -1%, Sfp PPTase inh 56µM* and ALOX12 inh inconclusive.
`O=C(Nc1ccc(Cl)c(C(F)(F)F)c1)c1c(Cl)cccc1Cl` gave ALOX12 inh -4%.
`Cc1cc(-c2nc3ccccc3s2)ccc1NC(=O)c1ccccc1C` gave ALOX12 inh -5%.
Screening CCOC(=O)c1ccc(-n2c(CN(CC)CC)nc3ccc([N+](=O)[O-])cc3c2=O)cc1 returned G9a block 10µM*, VDR inhibitor inconclusive, GRP78 ERSR act -1%, Sfp PPTase inh 22µM* and ALOX12 inh 0%.
Screening Cc1sc2nc(Cc3ccccc3)[nH]c(=O)c2c1-c1ccccc1 returned G9a block 9%[59 µM], VDR inhibitor 3%, GRP78 ERSR act -5%, Sfp PPTase inh 7% and ALOX12 inh -19%.
Screening Cc1ccc(-c2cnc(SCC(=O)Nc3ccccc3C)o2)cc1C returned ALOX12 inh -18%.
O=C1NCCCCCN(Cc2cccnc2)[C@@H]2CN(Cc3cccc(F)c3)CC[C@@H]12 was read as ALOX12 inh 62%.
For O=C1CCC/C(=N\NC(=O)c2ccc(NS(=O)(=O)c3ccc(Br)cc3)cc2)C1 the results were G9a block 79µM*, VDR inhibitor 2%, GRP78 ERSR act -3%, Sfp PPTase inh inconclusive and ALOX12 inh -25%.
For O=C(NC1CC1)c1nc(-c2ccc(Cl)cc2Cl)c2ccccn12 the results were ALOX12 inh -5%.
`COc1cnc(-c2ccccn2)nc1N(C)c1ccccc1` gave G9a block inconclusive, VDR inhibitor -18%, GRP78 ERSR act 0%, Sfp PPTase inh 50µM* and ALOX12 inh -6%.
`COc1cc(-c2noc(C)c2C#CC2(N)CCCCC2)cc(OC)c1OC` gave G9a block 14µM*, VDR inhibitor inconclusive, GRP78 ERSR act -6%, Sfp PPTase inh -14% and ALOX12 inh -1%.
`COc1ccc(OC)c(NC(=O)c2nc3ccccc3nc2N2CCCCC2)c1` gave ALOX12 inh -5%.
Screening COc1cc(C(C)=O)ccc1OC(=O)c1cc2cccc(OC)c2oc1=O returned G9a block 35µM*, VDR inhibitor -26%, GRP78 ERSR act -2%, Sfp PPTase inh -5% and ALOX12 inh -28%.
COc1ccc(C(=O)NC(=S)NNC(=O)c2cnccn2)cc1OC was read as G9a block 20µM*, VDR inhibitor -5%, GRP78 ERSR act 5%, Sfp PPTase inh 6% and ALOX12 inh -20%.
For O=C(CN1CCCCC1)N1CCCC(N2CCN(Cc3ccc4c(c3)OCO4)CC2)C1 (stereo not drawn) the results were ALOX12 inh 45%.
